Data taken from PMC5540273 (PLoS ONE, 2017).

Experiments:
Details in all cases: concentration: 1 μM, replicates: in singlicate; n = 1
DMPK2 = system: T1, DMPK2
T1 construct: gene CDC42BPG

DMPK = system: DMPK
DRAK1 = system: T2, DRAK1
T2 construct: gene STK17A

DRAK2 = system: T3, DRAK2
T3 construct: gene STK17B

DYRK1A = system: DYRK1A
DYRK1B = system: DYRK1B
DYRK2 = system: DYRK2
EGFR = system: EGFR
EIF2AK1 = system: EIF2AK1
EPHA1 = system: EPHA1
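Also: KINOMEscan kinase panel screen.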

| SMILES | %Inh (DMPK2) [%] | %Inh (DMPK) [%] | %Inh (DRAK1) [%] | %Inh (DRAK2) [%] | %Inh (DYRK1A) [%] | %Inh (DYRK1B) [%] | %Inh (DYRK2) [%] | %Inh (EGFR) [%] | %Inh (EIF2AK1) [%] | %Inh (EPHA1) [%] |
| --- | --- | --- | --- | --- | --- | --- | --- | --- | --- | --- |
| Cc1ccc(NC(=O)Nc2ccccc2)cc1-c1ccc(C(=O)Nc2ccncc2)cc1 [GSK1398471] | 9 | 0 | 9 | 0 | 9 | 0 | 14 | 10 | 0 | 24 |
| COc1ccc(Nc2nccc(N3CCC(NC(=O)C(C)c4ccc(Cl)cc4)CC3)n2)cc1 (stereo not shown) [GSK1379812] | 6 | 1 | 0 | 0 | 99.2 | 0 | 19 | 0 | 0 | 0 |
| O=C1NC(=O)C(c2ccc(Cl)cc2)=C1Nc1ccc(O)cc1 [SB-340867] | 0 | 0 | 0 | 0 | 1 | 0 | 0 | 5 | 0 | 16 |
| COC(=O)C(NC(=O)NC1CCN(c2ccnc(Nc3ccc(F)cc3)n2)C1)c1ccccc1 (stereo not shown) [GSK1379712] | 1 | 0 | 2 | 0 | 0 | 17 | 13 | 23 | 0 | 10 |
| CS(=O)(=O)CCNCc1nc(-c2ccc3ncnc(Nc4ccc5c(cnn5Cc5ccccc5)c4)c3c2)cs1.Cl.Cl [GW569716] | 0 | 0 | 35 | 21 | 36 | 0 | 0 | – | 0 | 14 |
| FC(F)(F)c1ccccc1-c1cc(-c2c[nH]nc2-c2ccccn2)ccn1 [GW679396] | 7 | 16 | 14 | 2 | 0 | 13 | 12 | 0 | 0 | 0 |
| Cn1cnc2c(N)ncnc21 [SKF-97623] | 0 | 0 | 8 | 0 | 0 | 36 | 0 | 13 | 0 | 0 |
| O=c1cc(N2CCOCC2)nc2n(Cc3ccccc3F)ccn12 [GSK2297428] | 0 | 0 | 0 | 0 | 6 | 0 | 9 | 18 | 0 | 3 |
| Nc1ncnc2occ(-c3ccc4c(c3)CCN4C(=O)Cc3cc(F)ccc3F)c12 [GSK2645446] | 51 | 7 | 0 | 0 | 6 | 0 | 0 | 18 | 0 | 11 |
| NS(=O)(=O)c1cccc(N/C=C2\C(=O)Nc3ccc(S(=O)(=O)Cc4c(Cl)cccc4Cl)cc32)c1 [GSK398099] | 18 | 0 | 0 | 0 | 29 | 14 | 9 | 24 | 0 | 12 |
| Cc1nccc(-c2c(-c3ccc(F)cc3)ncn2CCCN2CCOCC2)n1.Cl [SB-282975] | 9 | 22 | 14 | 22 | 17 | 34 | 0 | 17 | 14 | 24 |
| CCc1ccc(-c2ccc3c(c2)-c2n[nH]cc2S(=O)(=O)N3C)cc1 | 0 | 0 | 0 | 0 | 0 | 11 | 0 | 0 | 0 | 11 |
| COC(=O)c1cccc(NC(=O)NC2CCN(c3ccnc(Nc4ccc(OC)cc4)n3)C2)c1 (stereo not shown) [GSK1379746] | 0 | 0 | 4 | 10 | 11 | 15 | 9 | 31 | 0 | 6 |
| COc1nccc(-c2c(-c3ccc(F)cc3)ncn2CCCN2CCOCC2)n1 [SB-282852] | 0 | 8 | 0 | 0 | 0 | 61 | 10 | 8 | 8 | 0 |
| COc1ccc(CSc2nnc(-c3ccc4ncsc4c3)o2)cc1C(F)(F)F | 0 | 0 | 0 | 3 | 36 | 28 | 0 | 7 | 0 | 0 |
| O=C(Nc1n[nH]c2nc(-c3cccs3)c(Br)cc12)C1CCCC1 [SB-743341] | 9 | 5 | 9 | 7 | 24 | 0 | 36 | 1 | 31 | 10 |
| COc1cccc(C2=C(Nc3cc(Cl)c(O)c(Cl)c3)C(=O)NC2=O)c1 [SB-390767] | 0 | 0 | 2 | 0 | 38 | 0 | 2 | 0 | 0 | 8 |
